In PubChem BioAssay (EPA / NIEHS) one finds outcome and AC50 data, which are given here for 24 molecules.

Inconclusive results are not listed. Where a structure was tested more than once in an assay, its records may differ in their call. Calls of active or inactive are those of the source. How the source made its calls, unless noted: active means hit-call score of the fitted dose curve at least 0.9, where 1 is the maximum; inconclusive means response in the unintended direction; inactive means score below 0.9.

The nature of assay [1]: ATG_GAL4_TRANS: Attagene TRANS-FACTORIAL HepG2 Assay for GAL4 (Internal Marker) (AID 2282976). Particulars: HepG2 Attagene TRANS GAL4 internal marker reporter. The method in brief: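 Liver HepG2 line bearing multiplexed GAL4-UAS reporter constructs; 24 h chemical treatment. Transcripts were quantified as fluorescent fragments on capillary electrophoresis after RT-PCR and HpaI cut, with activity fitted upward from DMSO.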

Assay [2] has as its target Estrogen-related receptor gamma (Homo sapiens) (UniProt P62508). In words: ATG_ERRg_TRANS: Attagene TRANS-FACTORIAL HepG2 Assay for human Estrogen-Related Receptor gamma (ERRg) (AID 2282977).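 Further: hits increase reporter signal over DMSO so potencies reflect activators.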 To be noted: HepG2 Attagene TRANS reporter, ERRg transactivation. The procedure, abridged: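 Transient HepG2 transfectants, 24 h compound exposure, GAL4-UAS reporter mRNA by RT-PCR/6-FAM labelling/capillary electrophoresis; positive direction vs DMSO.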

In assay [3] the target is Glucocorticoid receptor (Homo sapiens) (UniProt P04150). Description: ATG_GR_TRANS: Attagene TRANS-FACTORIAL HepG2 Assay for human Glucocorticoid Receptor (GR) (AID 2282978).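 Further: activators score as hits since higher reporter transcript over DMSO is fitted.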 To be noted: HepG2 Attagene TRANS GR reporter, mRNA transcription. The method in brief:
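Fluorescent capillary-electrophoresis quantitation of reporter mRNA is the readout, taken 24 h after dosing human HepG2 cells carrying transiently transfected GAL4-UAS reporter units activated by chimeric NR-GAL4 fusions; activity scored as induction over DMSO.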

Assay [4] has as its target Oxysterols receptor LXR-beta (Homo sapiens) (UniProt P55055). In words: ATG_LXRb_TRANS: Attagene TRANS-FACTORIAL HepG2 Assay for human Liver X Receptor beta (LXRb) (AID 2282981). Particulars: HepG2 Attagene TRANS GAL4-LXRb reporter, mRNA. The procedure, abridged:
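Gain-of-signal mRNA reporter endpoint, DMSO as negative control. Transiently transfected HepG2 cells carrying the NR-Gal4 chimera and GAL4-UAS reporter units were treated 24 h; transcripts quantified by RT-PCR and capillary electrophoresis fluorescence.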

Assay [5] in a line: ATG_M_32_TRANS: Attagene TRANS-FACTORIAL HepG2 Assay for M32 Transcription Factor (Internal Marker) (AID 2282984). To be noted: HepG2 Attagene TRANS M32 internal marker reporter. The procedure, abridged: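 Capillary electrophoresis of 6-FAM-labelled reporter fragments gives the signal; data fitted for gain over DMSO negative control. Source: HepG2 cells bearing transient multiple reporter transcription units, 24 h exposure.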

The target in assay [6] is Nuclear receptor subfamily 4 group A member 2 (Homo sapiens) (UniProt P43354). Description: ATG_NURR1_TRANS: Attagene TRANS-FACTORIAL HepG2 Assay for human Nuclear Receptor Related Protein 1 (NURR1) (AID 2282985). Particulars: HepG2 Attagene TRANS reporter, mRNA readout. The procedure, abridged: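 HepG2 / transient MRTU transfection / 24 h compound exposure / RT-PCR + CE fluorescence of reporter mRNA / gain-of-signal vs DMSO.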

Assay [7] addresses Nuclear respiratory factor 1 (Homo sapiens) (UniProt Q16656). In words: ATG_NRF1_CIS: Attagene CIS-FACTORIAL HepG2 Assay for human Nuclear Respiratory Factor 1 (NRF1) Orphan Gene (AID 2282987; active means hit-call score of the fitted dose curve at least 0.9, where 1 is the maximum; inactive means score below 0.9). To be noted: HepG2 NRF1 cis-element reporter, Attagene multiplex; actives raise or lower the signal. The procedure, abridged: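 Multiplexed cis-reporter assay, HepG2 cells, 24 h treatment. Total RNA → oligo(dT) RT → PCR with reporter-specific primers → 6-FAM primer extension → HpaI cut → CE. Bidirectional fit vs DMSO.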

Assay [8] deals with Oxysterols receptor LXR-alpha (Homo sapiens) (UniProt Q13133). In words: ATG_LXRa_TRANS: Attagene TRANS-FACTORIAL HepG2 Assay for human Liver X Receptor alpha (LXRa) (AID 2282980). To be noted: HepG2 Attagene TRANS reporter, LXRa transactivation. The procedure, abridged:
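In this multiplexed TRANS system, compounds act on HepG2 cells carrying GAL4-UAS reporter units and a receptor-GAL4 fusion for 24 h. Induced reporter RNA is amplified, fluorescently labelled and sized by capillary electrophoresis, with DMSO as baseline.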

For assay [9], the target named is Hepatocyte nuclear factor 4-alpha (Homo sapiens) (UniProt P41235). Description: ATG_HNF4a_TRANS: Attagene TRANS-FACTORIAL HepG2 Assay for human Hepatocyte Nuclear Factor 4 alpha (HNF4a) (AID 2282982). Particulars: HepG2 HNF4a transactivation reporter, mRNA readout. The method in brief:
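Gain-of-signal mRNA induction, relative to DMSO vehicle, was read after 24 h compound treatment of HepG2 cells bearing transfected GAL4-UAS reporters. Detection used RT-PCR, 6-FAM primer extension and capillary electrophoresis.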

Assay [10] deals with Transcriptional activator Myb (Homo sapiens) (UniProt P10242). Description: ATG_Myb_CIS: Attagene CIS-FACTORIAL HepG2 Assay for human Myeloblastosis (Myb) Proto-Oncogene Transcription Factor (AID 2282986; active means hit-call score of the fitted dose curve at least 0.9, where 1 is the maximum; inactive means score below 0.9). To be noted: HepG2 Attagene CIS-FACTORIAL Myb reporter transcription; actives raise or lower the signal. The procedure, abridged: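 Reporter transcript levels, quantified by fluorescent RT-PCR and capillary electrophoresis, serve as the read-out. Transfected HepG2 cells carrying cis-promoter reporter units are dosed for 24 hours, and curves are fitted bidirectionally against DMSO controls.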
Transcriptional activator Myb (Homo sapiens), sequence (P10242 whole entry, looked up): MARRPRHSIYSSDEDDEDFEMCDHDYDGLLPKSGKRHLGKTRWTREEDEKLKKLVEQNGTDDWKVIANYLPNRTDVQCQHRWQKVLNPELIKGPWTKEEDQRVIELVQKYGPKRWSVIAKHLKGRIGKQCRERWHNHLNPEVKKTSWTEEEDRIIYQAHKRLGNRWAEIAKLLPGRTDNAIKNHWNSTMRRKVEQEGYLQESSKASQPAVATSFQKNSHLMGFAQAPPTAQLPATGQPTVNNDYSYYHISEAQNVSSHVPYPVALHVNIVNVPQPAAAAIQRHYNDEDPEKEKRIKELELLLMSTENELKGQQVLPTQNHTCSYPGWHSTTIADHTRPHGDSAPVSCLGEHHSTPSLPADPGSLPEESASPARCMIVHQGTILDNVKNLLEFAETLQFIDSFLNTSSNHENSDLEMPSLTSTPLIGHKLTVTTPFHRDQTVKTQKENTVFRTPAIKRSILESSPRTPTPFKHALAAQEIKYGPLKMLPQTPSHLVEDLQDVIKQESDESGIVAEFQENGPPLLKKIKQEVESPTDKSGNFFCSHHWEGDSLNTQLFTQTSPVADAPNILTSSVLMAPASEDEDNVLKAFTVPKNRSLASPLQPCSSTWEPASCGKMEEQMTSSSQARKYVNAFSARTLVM

Nuclear respiratory factor 1 (Homo sapiens), sequence (Q16656 whole entry, looked up): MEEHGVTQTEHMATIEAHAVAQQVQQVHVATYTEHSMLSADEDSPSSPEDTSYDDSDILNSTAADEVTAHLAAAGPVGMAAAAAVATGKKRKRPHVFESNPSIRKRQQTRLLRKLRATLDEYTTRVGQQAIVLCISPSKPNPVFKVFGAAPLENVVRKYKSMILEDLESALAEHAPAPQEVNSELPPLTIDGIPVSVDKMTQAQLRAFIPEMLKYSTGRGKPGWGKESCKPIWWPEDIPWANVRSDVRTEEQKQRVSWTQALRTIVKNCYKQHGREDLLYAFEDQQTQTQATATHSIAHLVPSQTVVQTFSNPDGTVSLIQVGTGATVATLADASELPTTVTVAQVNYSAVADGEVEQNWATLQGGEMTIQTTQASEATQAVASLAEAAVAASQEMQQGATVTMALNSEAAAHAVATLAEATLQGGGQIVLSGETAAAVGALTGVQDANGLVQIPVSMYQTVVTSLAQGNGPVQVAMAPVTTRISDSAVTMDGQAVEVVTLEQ
Hepatocyte nuclear factor 4-alpha (Homo sapiens), sequence (P41235 whole entry, looked up, the tested form may be a part): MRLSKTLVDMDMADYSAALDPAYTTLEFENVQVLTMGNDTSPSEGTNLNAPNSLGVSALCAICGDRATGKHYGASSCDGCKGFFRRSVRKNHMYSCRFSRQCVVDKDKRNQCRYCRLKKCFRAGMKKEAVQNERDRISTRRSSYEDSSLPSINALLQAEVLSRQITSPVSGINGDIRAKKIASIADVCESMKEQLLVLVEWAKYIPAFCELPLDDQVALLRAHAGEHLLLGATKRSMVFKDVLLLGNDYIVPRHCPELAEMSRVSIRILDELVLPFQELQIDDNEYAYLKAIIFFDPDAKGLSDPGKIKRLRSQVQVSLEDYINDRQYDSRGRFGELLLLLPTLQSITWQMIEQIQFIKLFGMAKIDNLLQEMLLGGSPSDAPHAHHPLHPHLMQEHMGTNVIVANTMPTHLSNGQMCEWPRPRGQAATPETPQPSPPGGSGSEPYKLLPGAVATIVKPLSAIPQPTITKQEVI
Oxysterols receptor LXR-alpha (Homo sapiens), sequence (Q13133 whole entry, looked up, the tested form may be a part): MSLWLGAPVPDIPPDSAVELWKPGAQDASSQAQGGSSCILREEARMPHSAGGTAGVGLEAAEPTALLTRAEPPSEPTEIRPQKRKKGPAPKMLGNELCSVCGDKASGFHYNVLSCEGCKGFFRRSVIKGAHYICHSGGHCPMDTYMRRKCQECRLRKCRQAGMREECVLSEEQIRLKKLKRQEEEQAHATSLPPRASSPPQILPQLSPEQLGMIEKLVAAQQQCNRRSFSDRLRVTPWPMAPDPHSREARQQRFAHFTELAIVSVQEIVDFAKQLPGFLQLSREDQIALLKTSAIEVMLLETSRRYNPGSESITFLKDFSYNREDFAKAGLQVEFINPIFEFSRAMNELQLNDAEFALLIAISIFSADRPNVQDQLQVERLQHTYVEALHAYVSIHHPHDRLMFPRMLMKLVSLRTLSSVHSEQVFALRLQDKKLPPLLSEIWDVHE
Glucocorticoid receptor (Homo sapiens), sequence (P04150 whole entry, looked up, the tested form may be a part): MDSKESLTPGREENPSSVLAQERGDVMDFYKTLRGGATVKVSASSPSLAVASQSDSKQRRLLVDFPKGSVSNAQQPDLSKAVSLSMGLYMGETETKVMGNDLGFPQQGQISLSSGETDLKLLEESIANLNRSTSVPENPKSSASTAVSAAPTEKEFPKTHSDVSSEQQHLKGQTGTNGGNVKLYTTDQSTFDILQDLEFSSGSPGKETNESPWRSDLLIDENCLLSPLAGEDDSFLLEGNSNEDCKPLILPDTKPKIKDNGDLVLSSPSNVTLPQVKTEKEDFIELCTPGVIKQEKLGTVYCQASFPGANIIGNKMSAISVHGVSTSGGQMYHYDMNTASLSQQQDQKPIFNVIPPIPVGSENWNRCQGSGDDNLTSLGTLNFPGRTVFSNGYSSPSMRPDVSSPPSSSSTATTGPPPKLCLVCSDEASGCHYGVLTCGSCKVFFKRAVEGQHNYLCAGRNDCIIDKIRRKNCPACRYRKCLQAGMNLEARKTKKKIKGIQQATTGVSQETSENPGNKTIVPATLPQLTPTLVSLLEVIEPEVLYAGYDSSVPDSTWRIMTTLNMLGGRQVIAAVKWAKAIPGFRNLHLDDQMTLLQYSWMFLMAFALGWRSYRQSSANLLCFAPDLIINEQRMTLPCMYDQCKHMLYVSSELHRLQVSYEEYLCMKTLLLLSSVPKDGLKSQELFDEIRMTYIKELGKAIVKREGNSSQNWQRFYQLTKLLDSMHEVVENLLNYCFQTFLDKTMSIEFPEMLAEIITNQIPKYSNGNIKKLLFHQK
Estrogen-related receptor gamma (Homo sapiens), sequence (P62508 whole entry, looked up, the tested form may be a part): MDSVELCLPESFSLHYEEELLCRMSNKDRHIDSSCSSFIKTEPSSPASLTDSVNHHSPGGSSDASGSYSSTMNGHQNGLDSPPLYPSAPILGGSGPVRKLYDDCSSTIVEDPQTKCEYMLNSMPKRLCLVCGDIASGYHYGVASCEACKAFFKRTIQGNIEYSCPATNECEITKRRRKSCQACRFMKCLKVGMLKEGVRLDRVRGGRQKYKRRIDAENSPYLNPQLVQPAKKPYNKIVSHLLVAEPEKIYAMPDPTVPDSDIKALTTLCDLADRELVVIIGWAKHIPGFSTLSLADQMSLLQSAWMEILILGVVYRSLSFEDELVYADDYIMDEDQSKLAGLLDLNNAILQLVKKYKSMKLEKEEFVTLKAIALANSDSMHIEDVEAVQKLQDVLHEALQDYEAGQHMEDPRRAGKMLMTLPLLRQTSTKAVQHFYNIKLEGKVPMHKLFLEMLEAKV
Oxysterols receptor LXR-beta (Homo sapiens), sequence (P55055 whole entry, looked up, the tested form may be a part): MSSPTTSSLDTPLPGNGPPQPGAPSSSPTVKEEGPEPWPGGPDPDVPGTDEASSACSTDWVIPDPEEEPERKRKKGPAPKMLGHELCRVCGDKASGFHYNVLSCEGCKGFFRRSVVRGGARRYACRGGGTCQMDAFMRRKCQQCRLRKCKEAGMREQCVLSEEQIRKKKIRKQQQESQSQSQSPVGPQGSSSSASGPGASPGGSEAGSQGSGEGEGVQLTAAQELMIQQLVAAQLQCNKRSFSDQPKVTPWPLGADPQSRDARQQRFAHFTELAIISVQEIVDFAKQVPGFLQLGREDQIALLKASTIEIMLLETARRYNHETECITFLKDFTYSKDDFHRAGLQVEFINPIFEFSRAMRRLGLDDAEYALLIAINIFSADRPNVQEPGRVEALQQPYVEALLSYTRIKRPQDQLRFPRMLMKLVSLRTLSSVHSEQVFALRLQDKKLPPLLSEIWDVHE
Nuclear receptor subfamily 4 group A member 2 (Homo sapiens), sequence (P43354 whole entry, looked up): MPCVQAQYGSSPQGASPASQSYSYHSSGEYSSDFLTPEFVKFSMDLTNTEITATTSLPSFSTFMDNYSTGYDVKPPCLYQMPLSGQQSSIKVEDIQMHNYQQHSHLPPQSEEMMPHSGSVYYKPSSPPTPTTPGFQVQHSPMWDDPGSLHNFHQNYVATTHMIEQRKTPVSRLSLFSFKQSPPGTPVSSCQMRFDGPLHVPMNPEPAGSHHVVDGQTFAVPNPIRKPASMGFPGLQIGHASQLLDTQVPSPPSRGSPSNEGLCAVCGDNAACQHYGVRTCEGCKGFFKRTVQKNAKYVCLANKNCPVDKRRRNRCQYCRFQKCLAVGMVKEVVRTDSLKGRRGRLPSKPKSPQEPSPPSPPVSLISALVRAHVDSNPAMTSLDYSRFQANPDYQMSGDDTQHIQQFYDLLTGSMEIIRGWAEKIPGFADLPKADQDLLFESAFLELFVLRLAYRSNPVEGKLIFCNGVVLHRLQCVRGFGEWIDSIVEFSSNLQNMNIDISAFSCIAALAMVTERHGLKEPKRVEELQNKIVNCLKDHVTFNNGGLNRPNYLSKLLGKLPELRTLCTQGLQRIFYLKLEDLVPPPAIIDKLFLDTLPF

Take `CC1(C)C(C=C(Cl)Cl)C1C(=O)OC(C#N)c1ccc(F)c(Oc2ccccc2)c1` (configuration not stated): the outcome in assay [1], in [2], in assay [3], in assay [4], in [5] and in assay [6] was inactive. The outcome in assay [7] was inactive.
On to `CC(C)OC(=O)Nc1cccc(Cl)c1`, for which the molecule was called inactive in assay [2], in assay [8], in assay [4], in assay [9], in assay [5] and in [6]. Also, the result in assay [7] was inactive.
Turning to `CCN(CC)C(=O)SCc1ccc(Cl)cc1`, the result in [2], in assay [3], in assay [8], in assay [4], in assay [9] and in assay [5] was inactive. For the same molecule, the result in assay [6] and in assay [7] was inactive.
Consider `COC(=O)c1ccccc1S(=O)(=O)NC(=O)Nc1nc(C)nc(OC)n1`, for which the molecule was called inactive in assay [1], in assay [8], in [4], in assay [9], in assay [5] and in [6]. Moreover, the result in assay [7] was inactive.
Regarding `CCOCN(C(=O)CCl)c1c(C)cccc1CC`, the call in [1], in assay [2], in assay [4], in [5], in assay [6] and in assay [7] was inactive.
As to `COC(=O)c1ccccc1CS(=O)(=O)NC(=O)Nc1nc(OC)cc(OC)n1`, the molecule was classed as inactive in assay [1], in assay [2], in [3], in [8], in assay [4] and in assay [9]. Also, the molecule was classed as inactive in assay [5], in assay [6], in assay [10] and in [7].
For `O=C(Nc1ccccc1)Nc1cnns1`, the call in assay [2], in assay [3], in [8], in [4], in assay [9] and in assay [5] was inactive. Also, the molecule was called inactive in [6] and in [7].
For the molecule `Cc1cc(C)nc(NC(=O)NS(=O)(=O)c2ccccc2C(=O)OC2COC2)n1`, the outcome in assay [2], in [3], in assay [4], in assay [9], in assay [10] and in [7] was inactive.
Regarding `O=C(O)CCCOc1ccc(Cl)cc1Cl`, the outcome in assay [1], in assay [8], in assay [4], in assay [9] and in [7] was inactive.
Consider `CC(C)(C)C(O)C(Oc1ccc(Cl)cc1)n1cncn1` (configuration not stated), for which the outcome in assay [1], in assay [8], in assay [4], in assay [9], in assay [5] and in assay [6] was inactive. In addition, in assay [7], the outcome was inactive.
As for `CCc1ccc(C(=O)NN(C(=O)c2cc(C)cc(C)c2)C(C)(C)C)cc1`, the molecule was called inactive in assay [2], in [3], in assay [9] and in [7].
Regarding `CCC(C)(NC(=O)c1cc(Cl)c(C)c(Cl)c1)C(=O)CCl` (configuration not stated), the molecule was classed as inactive in assay [2], in assay [3], in [8], in assay [4], in assay [9] and in assay [5]. Moreover, the molecule was classed as inactive in assay [6], in [10] and in assay [7].
Take `CCCN(CCOc1c(Cl)cc(Cl)cc1Cl)C(=O)n1ccnc1`: the outcome in assay [1], in assay [2], in assay [4], in [9], in assay [5] and in assay [6] was inactive. The molecule was called inactive in assay [7].
Regarding `ClC1C(Cl)C(Cl)C(Cl)C(Cl)C1Cl` (configuration not stated), the molecule was called inactive in assay [1], in [2], in [8], in assay [4], in [9] and in assay [5]. Besides, the result in assay [6] and in assay [7] was inactive.
As for `CCS(=O)(=O)c1cccnc1S(=O)(=O)NC(=O)Nc1nc(OC)cc(OC)n1`, the call in [2], in assay [3], in [4], in assay [9], in [5] and in [6] was inactive. Further, the call in assay [7] was inactive.
For the molecule `Oc1ccc(Cl)cc1Cc1ccccc1`, the call in assay [1], in [3], in assay [8], in [4], in assay [9] and in [5] was inactive. Moreover, the call in assay [6] and in assay [7] was inactive. Also, the AC50 in [3] was 33.6 µM (active); in [6], 14.7 µM (active).
Turning to `C[C@H]1[C@H](c2ccc(Cl)cc2)SC(=O)N1C(=O)NC1CCCCC1`, the molecule was called inactive in assay [2], in assay [8], in assay [4], in assay [9], in assay [6] and in assay [7].
For the molecule `CCCN(CCC)c1c([N+](=O)[O-])cc(C(F)(F)F)cc1[N+](=O)[O-]`, the molecule was called inactive in assay [1], in assay [4], in assay [5], in [6] and in assay [7].
Take `CCOc1nc(NC)nc(NC(=O)NS(=O)(=O)c2ccccc2C(=O)OC)n1`: the outcome in assay [2], in assay [3], in assay [4] and in assay [7] was inactive.
On to `O=C(O)C(F)(F)C(F)(F)C(F)(F)C(F)(F)C(F)(F)C(F)(F)C(F)(F)F`, for which the molecule was called inactive in [1], in assay [5], in assay [6] and in assay [7].
Turning to `O=S(=O)(O)C(F)(F)C(F)(F)C(F)(F)C(F)(F)C(F)(F)C(F)(F)C(F)(F)C(F)(F)F`, the call in [1], in assay [2], in assay [8], in assay [4], in [9] and in assay [5] was inactive. The result in [6], in [10] and in assay [7] was inactive. Moreover, in assay [7], the AC50 was 111 µM (active).
On to `COP(=S)(OC)Oc1ccc([N+](=O)[O-])cc1`, for which the outcome in assay [1], in assay [8], in assay [4], in [9], in assay [5] and in assay [6] was inactive. Moreover, the molecule was classed as inactive in [10] and in [7].
Regarding `COP(=S)(OC)Oc1ccc(SC)c(C)c1`, the outcome in assay [1], in [3], in [9], in [5], in assay [6] and in [7] was inactive. In addition, the AC50 in [8] is 24.9 µM (active); in assay [4] it was 39.3 µM (active).
As for `O=C(O)COc1ccc(Cl)cc1Cl`, the call in [1], in assay [3], in assay [9], in assay [5], in assay [6] and in [7] was inactive.

A word on the AC50: it is the concentration giving half of the maximal activity seen.
